Assay outcomes from PubChem.
PI5P4Ka inh: PI5P4K alpha (human) kinase inhibition | 1.2% of 330,000 active | AID 652105 | max response, % | PI5P4Kalpha enzyme, ADP-Glo luminescence, 60 min; hits give low values | P48426; active = max response of -50% or lower; inconclusive = between -30% and -50%; inactive = -30% or higher; note: value at the top dose of about 77 µM
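ADP-Glo luminescence end-point read after a 60 min room-temperature kinase reaction of PI5P4Kalpha plus substrate, initiated with ATP at 5 microM final. Buffer: 0.038 M HEPES pH 7.4, EGTA, 0.1% CHAPS, 5% DMSO.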
USP1-UAF1 inh: USP1/UAF1 (human) deubiquitinase inhibition. 0.23% of 390,000 active. Potency, µM (highest dose often 57.1 µM), for inactives: at the top dose activity change, negative = inhibition, hits mostly inhibitors. recombinant USP1/UAF1, Ub-Rhodamine cleavage fluorescence. AID 743255. O94782; note: potency is the fitted concentration of half-maximal effect; nearly all actives have a fitted effect of over 60% in size
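High-throughput fluorogenic screen: 1nM USP1/UAF1 complex, Ub-Rho substrate 150nM final, 50mM HEPES pH 7.8 with 0.5mM EDTA, 0.1 mg/ml BSA, 1mM TCEP and 0.01% Tween-20.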
USP2a inh: inhibitors of human ubiquitin-specific protease USP2a. O75604. 0.01% of 330,000 active. AID 463254. Potency, µM (doses to about 38.3 µM), for inactives: at the highest dose activity change, negative = inhibition, most hits filed as inhibitors. USP2 core, Ub-CHOP2 coupled fluorogenic reporter, 485/531;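 note: potency is the fitted concentration of half-maximal effect; plate controls were DMSO wells for no effect and full inhibition by NEM control for full effect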
Target sequence (O75604 whole entry, looked up): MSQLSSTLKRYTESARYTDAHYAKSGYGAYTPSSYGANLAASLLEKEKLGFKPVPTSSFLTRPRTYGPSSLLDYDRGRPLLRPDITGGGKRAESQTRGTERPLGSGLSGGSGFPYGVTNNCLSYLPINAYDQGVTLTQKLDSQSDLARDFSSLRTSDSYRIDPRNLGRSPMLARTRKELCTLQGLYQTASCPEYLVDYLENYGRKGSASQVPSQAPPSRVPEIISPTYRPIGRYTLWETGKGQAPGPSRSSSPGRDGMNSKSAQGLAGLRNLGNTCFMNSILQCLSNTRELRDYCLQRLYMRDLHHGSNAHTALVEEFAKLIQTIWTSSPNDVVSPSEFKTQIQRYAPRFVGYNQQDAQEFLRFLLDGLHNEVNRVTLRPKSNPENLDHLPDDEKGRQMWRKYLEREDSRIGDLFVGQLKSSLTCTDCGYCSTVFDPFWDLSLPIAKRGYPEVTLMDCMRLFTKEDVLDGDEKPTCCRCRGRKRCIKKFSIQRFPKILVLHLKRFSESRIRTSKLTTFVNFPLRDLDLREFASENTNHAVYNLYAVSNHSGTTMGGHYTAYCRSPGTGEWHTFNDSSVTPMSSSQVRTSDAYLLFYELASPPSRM
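Deubiquitinase activity read as fluorescence (485/531 nm) after Ub-CHOP2 cleavage activates the enterokinase reporter on its substrate; USP2 core 10nM, Ub-CHOP2 and substrate 25nM each, 30min compound preincubation then 60min RT; data normalized to NEM, curves fitted.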
PLK1 PBD block: blocks phosphopeptide binding to human PLK1 polo-box domain. P53350. 2.8% of 360,000 active. Plk1 PBD binding of FITC phosphopeptide, fluorescence polarization. Potency, µM, inactives show max response, negative = inhibition, hits mostly inhibitors; note: potency is the fitted concentration of half-maximal effect; series mostly up to about 57 µM; nearly all actives have a fitted effect of over 65% in size
WRN helicase inh: WRN helicase (human) inhibition. Q14191. WRN helicase unwinding, fluorescent forked duplex, kinetic. Potency, µM (titrated, usually from 114 µM), for the others: top-dose activity change, negative = inhibition, hits mostly inhibitors. 0.46% of 360,000 active; note: potency is the fitted concentration of half-maximal effect; nearly all actives have a fitted effect of over 55% in size
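Fluorescence dequenching readout, ex 525 nm/em 598 nm, kinetic mode: forked duplex DNA (100 nM final) with adjacent fluorophore and quencher unwound by WRN (20 nM final) with 2 mM ATP. Compound preincubation 15 min, room temperature.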
Starred values were filed as active, the others as inactive; [ ] = remark or other dose. Shown are actives, neighbours in structure and some others; about 3.3% of the full set was active somewhere. Unless noted, calls come from the whole dose curve; as a rule, active = well fitted curve in the direction sought with a large enough effect; inconclusive = small, poorly fitted or top-dose-only effect, or another doubt; inactive = no such curve, though single readings can be large; an effect the other way counts as inactive or inconclusive. Unless noted, % is set by controls: 0 for no effect and ±100 for the full control effect.

Results for O=c1[nH]c(/C=C\c2cccc(F)c2)nc(O)c1[N+](=O)[O-] ?
PI5P4Ka inh: -55.3*; USP1-UAF1 inh: -12.7%; USP2a inh: -0.4%; PLK1 PBD block: 0.4%; WRN helicase inh: -30.1%

Results for Cc1cccc(C(=O)Nc2cccc(OCc3cc(=O)n4c(C)csc4n3)c2)c1 ?
USP1-UAF1 inh: -31.3%

Results for Cn1c(=O)c(Nc2ccc(Cl)cc2)c2c3c(cccc31)C(=O)c1ccccc1-2 ?
PI5P4Ka inh: -5.1; USP1-UAF1 inh: 10µM*; USP2a inh: inconclusive; PLK1 PBD block: 13.4µM*; WRN helicase inh: -7.8%[57.1 µM]

How did Cc1cccc(NC(=O)c2sc3nc(N)c(C#N)cc3c2N)c1 do in these assays?
PI5P4Ka inh: -50.7*; USP1-UAF1 inh: 6.1%; USP2a inh: 3.5%; PLK1 PBD block: -16.4%; WRN helicase inh: -22.1%

What do the screens show for `O=C(CSc1nc(-c2ccccc2)nc2ccc(F)cc12)Nc1ccc(C(=O)O)cc1`?
PI5P4Ka inh: inconclusive; USP1-UAF1 inh: -23.6%; USP2a inh: 0.4%; PLK1 PBD block: -29.6%; WRN helicase inh: -20.6%[57.1 µM]

Results for COc1ccc(Cl)cc1C(=O)Nc1ccc(Br)c(C)n1 ?
PI5P4Ka inh: 8.9; USP1-UAF1 inh: 1.1%; USP2a inh: 3.8%; PLK1 PBD block: 23.8µM*; WRN helicase inh: 1.1%[57.1 µM]

What do the screens show for `COc1ccccc1CNC(=O)CC(NS(=O)(=O)c1ccc(C)cc1)c1ccco1` (stereo not given)?
PI5P4Ka inh: -21.7; USP1-UAF1 inh: -3.6%; USP2a inh: -0.6%; PLK1 PBD block: 26.7µM*; WRN helicase inh: -3.7%

What do the screens show for `O=C(O)c1cn(-c2ccccc2)nc1C(=O)O`?
PI5P4Ka inh: -52.4*; USP1-UAF1 inh: 0.6%; USP2a inh: -1.6%; PLK1 PBD block: 5.7%; WRN helicase inh: -10.0%

What do the screens show for `O=C(Nc1ccccc1)Nc1ccc2ncoc2c1`?
PI5P4Ka inh: 1.2; USP1-UAF1 inh: -3.5%; USP2a inh: -0.6%; PLK1 PBD block: -13.4%; WRN helicase inh: -4.8%

Results for CO/N=C/c1ccc(Oc2ccc(C)cc2)c([N+](=O)[O-])c1 ?
PI5P4Ka inh: -6.8; USP1-UAF1 inh: -14.4%; USP2a inh: 0.9%; PLK1 PBD block: 11.9µM*; WRN helicase inh: -23.9%

Results for CC(C)N(Cc1cnn(C)c1)Cc1nc(COc2ccccc2)no1 ?
PI5P4Ka inh: -17.7; USP1-UAF1 inh: 1.8%; USP2a inh: 0.7%; PLK1 PBD block: 21.2µM*; WRN helicase inh: 3.5%

Results for O=S(=O)(c1ccc2nnn(O)c2c1)N1CCOCC1 ?
PI5P4Ka inh: inconclusive; USP1-UAF1 inh: -18.8%; USP2a inh: 0.6%; PLK1 PBD block: -3.5%; WRN helicase inh: 8.8%

How did COC(=O)c1cccc(-n2sc3ccccc3c2=O)c1 do in these assays?
PI5P4Ka inh: -96.5*; USP1-UAF1 inh: -12.7%; USP2a inh: -0.3%; PLK1 PBD block: 2.67µM*; WRN helicase inh: 0.3%

What do the screens show for `CNC(=O)/C(C#N)=c1\s/c(=C/C(=O)OC)c(=O)n1-c1ccccc1`?
USP1-UAF1 inh: -7.8%; USP2a inh: 1.5%; PLK1 PBD block: -13.1%; WRN helicase inh: 6.2%

What do the screens show for `O=C(NCc1cccnc1)c1ccc(Cl)c(S(=O)(=O)N2CCCCCC2)c1`?
PI5P4Ka inh: 1.0; USP1-UAF1 inh: -3.3%; USP2a inh: -0.4%; PLK1 PBD block: 26.7µM*; WRN helicase inh: -4.7%

Results for Cn1c(=O)[nH]c2cc(-c3noc(-c4ccc(F)cc4)n3)ccc21 ?
USP1-UAF1 inh: -5.3%

Results for CC1CCC/C(=N/Nc2nc3ccccc3s2)C1 (stereo not given) ?
PI5P4Ka inh: 3.1; USP1-UAF1 inh: -18.5%; USP2a inh: -11.2%; PLK1 PBD block: 29.9µM*; WRN helicase inh: -1.6%

What do the screens show for `CCc1c(C(=O)O)[nH]c2ccc(Br)cc12`?
PI5P4Ka inh: -14.8; USP1-UAF1 inh: -14.2%; USP2a inh: -0.1%; PLK1 PBD block: -21.8%; WRN helicase inh: 0.5%

How did COc1ccc(F)cc1S(=O)(=O)NCC(c1ccco1)S(=O)(=O)c1cccs1 (stereo not given) do in these assays?
USP1-UAF1 inh: -21.7%

What do the screens show for `COc1ccc(C(=O)NCC(=O)OCC(=O)Nc2sccc2C#N)cc1OC`?
PI5P4Ka inh: -58.0*; USP1-UAF1 inh: -14.0%; USP2a inh: 0.1%; PLK1 PBD block: inconclusive; WRN helicase inh: -27.9%[57.1 µM]

What do the screens show for `CC(=O)c1ccc(-c2cnc3c(NC=O)cc(-c4ccc(C(=O)NC5CC5)cc4)cn23)cc1`?
PI5P4Ka inh: -67.8*; PLK1 PBD block: -2.5%; WRN helicase inh: inconclusive

What do the screens show for `NC(=O)c1cc(S(=O)(=O)N2CCN(c3ccc(F)cc3)CC2)cs1`?
USP1-UAF1 inh: -17.4%

What do the screens show for `COc1ccc2c(c1OC)C(=O)N1N=C(c3ccc(F)cc3)CC21` (stereo not given)?
PI5P4Ka inh: -11.4; USP1-UAF1 inh: -12.2%; USP2a inh: 0.0%; PLK1 PBD block: 11.9µM*; WRN helicase inh: 4.9%

How did CCCCc1ccc(/C=C2/C(=O)ON=C2c2ccccc2)s1 do in these assays?
PI5P4Ka inh: 15.1; USP1-UAF1 inh: -8.5%; USP2a inh: inconclusive; PLK1 PBD block: -10.9%; WRN helicase inh: -5.8%

Results for Oc1ccc(Br)cc1/C=N/n1c(COc2ccccc2)n[nH]c1=S ?
PI5P4Ka inh: -2.6; USP1-UAF1 inh: -14.7%; USP2a inh: -3.4%; PLK1 PBD block: inconclusive; WRN helicase inh: -7.8%

How did CCOc1ccccc1CNC(=O)C1CCN(C(=O)N2CC(CC)Oc3ccc(C)cc32)CC1 (stereo not given) do in these assays?
USP1-UAF1 inh: -5.8%

How did O=C(c1sc2cc(F)ccc2c1Cl)N1CCN(c2cccc(Cl)c2)CC1 do in these assays?
PI5P4Ka inh: 2.2; USP1-UAF1 inh: -19.2%; USP2a inh: -1.3%; PLK1 PBD block: 2.4%; WRN helicase inh: 4.7%

Results for CCN(CC)S(=O)(=O)c1cc(NC(=O)Cn2ncc(Cl)c(Cl)c2=O)ccc1C ?
PI5P4Ka inh: -82.9*; USP1-UAF1 inh: -19.4%; USP2a inh: 3.3%; PLK1 PBD block: -18.3%; WRN helicase inh: -34.9%

How did CCOc1ccc(CNC(=O)c2cccc(NC(=O)N3CCSc4ncccc43)c2)cc1OC do in these assays?
USP1-UAF1 inh: -30.2%

What do the screens show for `CCCC(C)c1nnc(NC(=O)CN2C(=O)c3ccccc3C2=O)s1` (stereo not given)?
PI5P4Ka inh: -20.8; USP1-UAF1 inh: -22.6%; USP2a inh: 1.0%; PLK1 PBD block: 26.7µM*; WRN helicase inh: 4.7%

What do the screens show for `O=C1c2ccccc2C(Nc2ccc3c(c2)OCO3)N1Cc1ccc2c(c1)OCO2` (stereo not given)?
PI5P4Ka inh: -10.9; USP1-UAF1 inh: -19.0%; USP2a inh: -0.1%; PLK1 PBD block: -0.5%; WRN helicase inh: -0.7%
